In all, about 2,300 compounds went through this assay and about 1,100 (48%) were called active. No rule for the calls is given here. The set was probably picked from earlier hits. The list shows a part of the results. Measured potencies and affinities stand elsewhere.
Experiment: inhibitors in S. typhi counter-screen strain, dose response, counter-screen for PhoP regulon inhibitor project, fluorescence, 4 h (AID 2384)
Conditions: S. typhi GFP reporter counter-screen; series mostly up to 150 µM; inhibition: at the top concentration

Row | SMILES | inhibition
1 | COc1ccc(CC(=O)Nc2ncc([N+](=O)[O-])s2)cc1OC | 20.6% (inactive)
2 | Cc1ccc(CNC(=O)CCC(=O)Nc2nnc(C)s2)cc1 | -21.4% (inactive)
3 | O=C(Nc1ccc(N2CCOCC2)cc1)c1ccc(S(=O)(=O)NCc2ccco2)cc1 | 3.82% (inactive)
4 | O=C(NCc1ccccn1)c1nc(Cn2ccc([N+](=O)[O-])n2)no1 | -7.25% (inactive)
5 | CC(C)NC(=O)Nc1ccc(Br)cc1Cl | 2.32% (inactive)
6 | CCC1Oc2ccc(C)cc2N(CC(=O)NCC2COc3ccccc3O2)C1=O (stereo not given) | -30.8% (inactive)
7 | CSCCC(NC(=O)c1ccc(Br)cc1)C(=O)O (stereo not given) | 8.59% (inactive)
8 | CCCCOc1ccc(OCCNC(=O)c2ccco2)cc1 | 33% (inactive)
9 | CCOc1ccc(NC(=O)c2ccc(N)cc2)cc1 | 35% (inactive)
10 | CCS(=O)(=O)N1CCN(C(=O)c2ccco2)CC1 | 4.55% (inactive)
11 | CCCN(CCC)CC(=O)Nc1cccc2c1OCO2 | 36.9% (inactive)
12 | Cc1nc2ccccn2c1/C(O)=C1\C(=O)C(=O)N(CCN2CCOCC2)C1c1cccnc1 (stereo not given) | -27.4% (inactive)
13 | COc1cccc(C(=O)N(CN2CCCC2=O)c2cc(C)on2)c1 | -17.4% (inactive)
14 | CCCCCCC(=O)N(O)C1CC(=O)N(Cc2ccccc2)C1=O (stereo not given) | -30.3% (inactive)
15 | COc1cc(C)nc(N2CCCC(C(=O)NCC(C)C)C2)n1 (stereo not given) | -1.6% (inactive)
16 | CCN1C(=O)NC(c2ccccc2)C1=O (stereo not given) | -13.8% (inactive)
17 | O=C(Cn1cnc2cc([N+](=O)[O-])ccc2c1=O)Nc1ccccc1Cl | -23.5% (inactive)
18 | O=C(Cn1cc(/C=C\[N+](=O)[O-])c2ccccc21)Nc1ccccc1 | -16.3% (inactive)
19 | O=[N+]([O-])c1ccc(CN2CCSCC2)cc1 | 0.59% (inactive)
20 | CCOc1ccc2ccccc2c1C(=O)N[C@@H]1C(=O)N2[C@@H]1SC(C)(C)[C@@H]2C(=O)O | -8.71% (inactive)
21 | O=C(CN(CCc1ccccc1)C(=O)CNS(=O)(=O)c1ccc(F)cc1)NCC1CCCO1 (stereo not given) | -12.6% (inactive)
22 | CCOc1cc(C2NC(=O)N(C)C(C)=C2[N+](=O)[O-])ccc1OC(C)=O (stereo not given) | 14.6% (inactive)
23 | O=C(c1ccccc1F)N1C(=O)c2cccc3cccc1c23 | -21.7% (inactive)
24 | COc1ccccc1/C=N/N1C(=O)c2cccc3cccc(c23)C1=O | 5.18% (inactive)

Row | SMILES | inhibition
25 | COCc1[nH]nc2c1C(c1ccc(OC)cc1)C(C#N)=C(N)O2 (stereo not given) | 16.7% (inactive)
26 | Cn1c(C(O)c2ccccc2F)nc(Cl)c1Cl (stereo not given) | -1.03% (inactive)
27 | Cc1cc(Br)cc2cn[nH]c12 | -15.8% (inactive)
28 | CC(C)c1c(O)nc(SCC(=O)N2CCOCC2)[nH]c1=O | 5.37% (inactive)
29 | Cc1cc(C(=O)Cn2cncn2)c(C)n1CCc1ccc(F)cc1 | 8.14% (inactive)
30 | CC(C)(C)SCCNC(=O)c1ccccc1 | 25.1% (inactive)
31 | O=C1C2=C(Nc3ccccc3SC2c2ccco2)c2ccccc21 (stereo not given) | 19.7% (inactive)
32 | Brc1ccc2nc(-c3c[nH]c4ccccc34)cn2c1 | 37.6% (inactive)
33 | c1csc(-n2nc3ccccc3n2)c1 | -0.06% (inactive)
34 | CCNC(=S)Nc1cc(-c2ccc(Cl)cc2)[nH]n1 | 6.86% (inactive)
35 | O=S(=O)(Nc1ncccn1)c1ccc(NC(=S)Nc2ccccc2Cl)cc1 | -30.6% (inactive)
36 | Cc1ccc(CCNC(=O)c2cc(S(=O)(=O)N3CCCCC3)c[nH]2)cc1 | -18.9% (inactive)
37 | O=C(N/N=C/c1c(Cl)nc2ccccn2c1=O)c1cccnc1 | 18.8% (inactive)
38 | O=c1c2ccccc2nc(COc2ccccc2)n1/N=C/c1ccc(O)cc1O | 18% (inactive)
39 | COc1nnc(-c2ccc(N3CCOCC3)c(NC(=O)c3ccc(C)cc3)c2)c2ccccc12 | 18.7% (inactive)
40 | CC(C)(C)NC(=O)NC(=O)COC(=O)CCC1CCCC1 | 2.02% (inactive)
41 | COc1ccc(OC)c(CCNC(=O)CS(=O)(=O)Cc2nc(-c3ccccc3C)oc2C)c1 | -14.6% (inactive)
42 | COc1nccnc1NS(=O)(=O)c1ccc(N=Cc2c(C)[nH]n(-c3ccc(C)c(C)c3)c2=O)cc1 | -9.46% (inactive)
43 | COc1ccc(NC(=O)c2cc(Br)c(Br)s2)cn1 | 36.2% (inactive)
44 | COc1cc2[nH]c(=S)n(CC3CCCO3)c(=O)c2cc1OC (stereo not given) | -6.65% (inactive)
45 | Cc1cc([N+](=O)[O-])nn1CC(=O)Nc1cccc2nonc12 | 22.1% (inactive)
46 | CN1CCN(c2ccccc2NC(=O)c2cc3c(s2)-c2ccccc2OC3)CC1 | -9.06% (inactive)
47 | COc1ccc(C)cc1S(=O)(=O)N1CCCC(C(=O)NCC2CCCO2)C1 (stereo not given) | 4.17% (inactive)
48 | C/C(Cn1nnc([N+](=O)[O-])n1)=N\NC(=O)c1ccccc1 | -28.4% (inactive)

Row | SMILES | inhibition
49 | Cc1cc2oc(C(=O)NCc3ccncc3)c(C)c2cc1C | -11% (inactive)
50 | COc1ccc(NC(=O)COC(=O)c2ccc([N+](=O)[O-])o2)cc1Cl | 15.3% (inactive)
51 | O=C(Nc1ccc(N2CCOCC2)c(Cl)c1)c1ccccc1F | 13.2% (inactive)
52 | O=C(Nc1ccc(Cc2ccncc2)cc1)c1cccs1 | 24.9% (inactive)
53 | Cc1onc(C(=O)/C=C/N(C)C)c1C(=O)Nc1nccs1 | 2.19% (inactive)
54 | Cc1cc(C)c2c(=O)[nH]c(SCC(=O)N3CCCCC3)nc2n1 | -2.83% (inactive)
55 | COc1ccc(C2C(C(=O)N3CCC4(CC3)OCCO4)CC(=O)N2c2ccc(OC)cc2)cc1 (stereo not given) | -5.55% (inactive)
56 | COc1ccc(-c2cc(C(=O)Nc3ccc(S(=O)(=O)Nc4onc(C)c4C)cc3)c3ccccc3n2)cc1OC | -16.4% (inactive)
57 | CCOc1ccc(N2C(=O)CN(O)C=C3N=c4ccccc4=C32)cc1 | -4.29% (inactive)
58 | CC(=O)c1ccc(NC(=O)CN2CCCCCC2)cc1 | 5.32% (inactive)
59 | COc1ccc(-c2nc3cc(NC(=O)Cc4ccc(OC)c(OC)c4)ccc3o2)cc1 | -5.04% (inactive)
60 | C[N+]1(CC2COC3(CCCCC3)O2)CCCCC1 (stereo not given) | 2.61% (inactive)
61 | COc1ccc(NC(=O)C2CCCN(C(=O)NC3CCCCC3)C2)cc1OC (stereo not given) | -7.47% (inactive)
62 | CCn1nnnc1SCC(=O)c1cc(Cl)ccc1OC | 26.2% (inactive)
63 | O=c1cc(-c2ccccc2)nc2nc(-c3ccco3)[nH]n12 | 35% (inactive)
64 | C#CCOCCOCCOCCNc1nc(N2CCN(C(=O)CCCCCCCCCCNC(=O)[C@H]([C@@H](C)CC)n3cc(CCCCCN)nn3)CC2)nc(N2CCN(C(=O)CCCCCCCCCCNC(=O)[C@@H]([C@H](C)O)n3cc(C)nn3)CC2)n1 | 10.8% (inactive)
65 | CS(=O)(=O)N1CC(C(=O)NC2CC2)Oc2ccc(Cl)cc21 (stereo not given) | -21% (inactive)
66 | Cc1ccc(SCc2[nH]nc3c2C(c2cccnc2)C(C#N)=C(N)O3)cc1 (stereo not given) | 1.18% (inactive)
67 | CCOC(=O)C1=C(C)NC(SCC(N)=O)=C(C#N)C1c1ccncc1 (stereo not given) | 4.95% (inactive)
68 | CN(CC(=O)NCc1ccncc1)S(=O)(=O)c1ccccc1 | -1.72% (inactive)
69 | COCCNC(=S)N=Nc1c(O)[nH]c2ccc([N+](=O)[O-])cc12 | 1.83% (inactive)
70 | c1ccc2c(c1)nc(N1CCOCC1)c1c3ccccc3[nH]c21 | -17.1% (inactive)

Reference: PubChem BioAssay AID2384 (Southern Research Specialized Biocontainment Screening …, 2010)
